Bioassay records deposited in PubChem by National Center for Advancing Translational Sciences (NCATS).
An excerpt weighted towards active compounds, which were near 10% of everything screened.
L3MBTL1 block – blocks human L3MBTL1 | Q9Y468 | AlphaScreen L3MBTL1–H3K9me1 peptide binding | Potency, µM (titrated, usually from 57.1 µM), for inactives: top-dose activity, negative = inhibition, usual class: inhibitors | hit rate 0.66% among 230,000 | AID 485360; further: on the % scale 0 is the no-effect control and ±100 the full control effect; nearly all actives have a fitted effect of over 60% in size
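Read-out is AlphaScreen signal from streptavidin donor and nickel chelate acceptor beads (10 ug/mL final each) bridging L3MBTL1 (50 nM) and biotinylated K9-monomethylated H3(1-15) peptide (75 nM), after 30 min compound exposure at room temperature.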
JMJD2A Tudor inh – JMJD2A Tudor domain (human) inhibition. AID 504339. AlphaScreen JMJD2A-Tudor / H3K4me3 peptide binding. Potency, µM (doses to about 114 µM), for inactives: at the top dose activity change, negative = inhibition, hits mostly inhibitors. hit rate 4.4% among 390,000; further: on the % scale 0 is the no-effect control and ±100 the full control effect; nearly all actives have a fitted effect of over 50% in size
Target sequence (O75164 whole entry, looked up, the tested form may be a part): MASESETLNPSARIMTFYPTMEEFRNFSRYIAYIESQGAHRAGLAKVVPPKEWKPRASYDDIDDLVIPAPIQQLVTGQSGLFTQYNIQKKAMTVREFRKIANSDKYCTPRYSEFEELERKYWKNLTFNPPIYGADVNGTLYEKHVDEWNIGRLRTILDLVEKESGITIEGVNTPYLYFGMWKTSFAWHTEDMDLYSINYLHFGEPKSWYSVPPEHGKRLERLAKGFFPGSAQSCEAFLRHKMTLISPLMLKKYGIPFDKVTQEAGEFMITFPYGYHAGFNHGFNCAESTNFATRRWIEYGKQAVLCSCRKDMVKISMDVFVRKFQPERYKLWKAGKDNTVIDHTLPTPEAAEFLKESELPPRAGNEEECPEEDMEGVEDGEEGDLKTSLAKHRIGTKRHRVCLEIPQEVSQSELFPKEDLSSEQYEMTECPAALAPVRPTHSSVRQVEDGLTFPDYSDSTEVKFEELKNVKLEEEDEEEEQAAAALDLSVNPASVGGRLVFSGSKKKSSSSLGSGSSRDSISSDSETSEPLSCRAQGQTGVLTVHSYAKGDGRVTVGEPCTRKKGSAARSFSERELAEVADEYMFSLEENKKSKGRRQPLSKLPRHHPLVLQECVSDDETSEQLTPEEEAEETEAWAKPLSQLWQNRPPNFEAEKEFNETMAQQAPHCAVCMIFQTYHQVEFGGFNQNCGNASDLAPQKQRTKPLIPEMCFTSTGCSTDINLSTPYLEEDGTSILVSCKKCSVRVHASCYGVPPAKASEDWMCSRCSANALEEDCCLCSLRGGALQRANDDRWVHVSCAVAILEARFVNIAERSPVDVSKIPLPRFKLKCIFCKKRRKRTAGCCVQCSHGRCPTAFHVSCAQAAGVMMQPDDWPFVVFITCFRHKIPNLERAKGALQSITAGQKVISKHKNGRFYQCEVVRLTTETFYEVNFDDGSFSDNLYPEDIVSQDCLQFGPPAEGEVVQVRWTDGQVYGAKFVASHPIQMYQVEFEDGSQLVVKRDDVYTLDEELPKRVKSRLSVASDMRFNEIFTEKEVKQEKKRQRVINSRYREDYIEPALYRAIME
BAZ2B inh – inhibitors of human BAZ2B bromodomain; AlphaScreen BAZ2B-H3K14Ac peptide displacement; Potency, µM (top dose mostly 114 µM), without a hit: at the highest dose activity change, negative = inhibition, hits mostly inhibitors; hit rate 4.4% among 360,000; AID 504333; further: on the % scale 0 is the no-effect control and ±100 the full control effect; nearly all actives have a fitted effect of over 60% in size
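AlphaScreen displacement: compounds (up to 110uM) incubated 30 min at room temperature with a preformed 50 nM BAZ2B/50 nM biotinylated H3K14Ac peptide complex in PBS pH 7.4 with Tween-20. Donor and acceptor beads at 10 ug/mL final added, 20 min light-protected before reading.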
GLS inhibitor – inhibitors of human glutaminase (GLS) | O94925 | GLS enzymatic activity, qHTS titration | Potency, µM (top dose mostly 45.5 µM), inactives show at the highest dose activity change, negative = inhibition, most hits filed as inhibitors | hit rate 0.21% among 410,000 | AID 624170; further: on the % scale 0 is the no-effect control and ±100 the full control effect
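hKGA; 45 mM KH2PO4 pH 8.2 + 0.02% Tween-20; cpd via pin tool; 1 mM Gln soln; GluOx/HRP/Amplex Red; RT 30 min; fluor. t0 & final.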
G9a block – blocks human histone lysine methyltransferase G9a; G9a H3K9 monomethylation, AlphaScreen, 2 h; Potency, µM (series often up to 102 µM), inactives show top-dose activity, negative = inhibition, usual class: inhibitors; hit rate 8.8% among 350,000; further: on the % scale 0 is the no-effect control and ±100 the full control effect; nearly all actives have a fitted effect of over 75% in size
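Enzyme 20 nM + cpd, 15 min RT; add b-H3K9 pep 500 nM / SAM 20 uM; 2 h RT; anti-H3K9me1 Ab 0.5 ug/mL + SA donor / anti-rabbit acceptor beads 20 ug/mL each, 10 min; AlphaScreen read.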
HP1b binding inh – blocks HP1-beta chromodomain binding to methylated histone tails. P83916. AlphaScreen HP1-beta / biotin-H3K9me3 peptide binding. Potency, µM (titrated, usually from 114 µM), for inactives: top-dose activity change, negative = inhibition, hits mostly inhibitors. hit rate 0.56% among 390,000. AID 540317; further: nearly all actives have a fitted effect of over 70% in size
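AlphaScreen: HP1-beta (50 nM) preformed 30 min with biotin-H3(1-18)K9me3 peptide (50 nM) in PBS pH 7.4, 0.01% Tween-20. Compound added for 30 min at RT, then streptavidin donor/nickel chelate acceptor beads (10 ug/mL) for 30 min.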
An asterisk follows results filed as active; ! = a repeat was not active; [ ] = dose if it differs, or a comment. The call rests on the fitted dose curve; in most records, active means well fitted curve in the direction sought with a large enough effect; inconclusive means small, poorly fitted or top-dose-only effect, or another doubt; inactive means no such curve, though single readings can be large; an effect the other way counts as inactive or inconclusive. Potency means the concentration at half of the fitted maximal effect.

`O=C(C[C@H]1C[C@H](C(=O)N2CCCCC2)[C@@]2(CCc3ccccc3)c3[nH]c4cc(-c5ccco5)ccc4c3CCN2C1=O)NCCN1CCOCC1` gave L3MBTL1 block -16%, JMJD2A Tudor inh 40µM*, GLS inhibitor -12% and HP1b binding inh 20µM*.
`CCc1nn2c(=O)cc(COC(=O)c3cccc(NC(=O)COc4ccccc4F)c3)nc2s1` gave JMJD2A Tudor inh -5%, BAZ2B inh -11%, GLS inhibitor -12%, G9a block 1%[59 µM] and HP1b binding inh 18%.
For CC(OCc1ccccc1)C(NC(=O)OC(C)(C)C)C(=O)NC1COC2CC(n3ccc(=O)[nH]c3=O)OC12 (stereo not given) the results were JMJD2A Tudor inh -5% and HP1b binding inh 15%.
For O=C(C1=C(O)C(=O)N(Cc2ccco2)C1c1cccc(O)c1)c1ccco1 (stereo not given) the results were JMJD2A Tudor inh -13%, BAZ2B inh -18%, GLS inhibitor -6%, G9a block 50µM* and HP1b binding inh 26%.
For COC(=O)c1ccc(OCCN2CCCCCC2)cc1 the results were L3MBTL1 block 14%, JMJD2A Tudor inh -28%, BAZ2B inh inconclusive, GLS inhibitor 3%, G9a block 35µM* and HP1b binding inh 4%.
Screening O=C1Nc2ccc(C(F)(F)F)cc2N2CCCC12 (stereo not given) returned BAZ2B inh -2% and G9a block 11µM*.
O=C(Nc1ncn[nH]1)c1cccc(F)c1 was read as L3MBTL1 block -3%, JMJD2A Tudor inh inconclusive, BAZ2B inh 50µM*, GLS inhibitor 0% and G9a block 23%[2.33 µM].
For COc1cc(/C=C2\SC(=S)N(NC(=O)c3cccc(O)c3)C2=O)ccc1O the results were JMJD2A Tudor inh inconclusive, BAZ2B inh 35µM*, GLS inhibitor 0%, G9a block 35µM* and HP1b binding inh 45µM*.
`COc1ccc(-c2nc3cnc(N4CCN(C)CC4)nc3n(Cc3cccc(OC)c3)c2=O)cc1` gave G9a block 6%[0.501 µM].
Screening Cc1ccc(CNC(=O)c2c[nH]n3c(=O)c(Cc4ccc(F)cc4Cl)c(C)nc23)cc1 returned JMJD2A Tudor inh inconclusive, BAZ2B inh -34%, GLS inhibitor 2%, G9a block 9%[59 µM] and HP1b binding inh -1%.
Cc1ccc(-n2c(=O)c3c(c4cc(C)ccc4n3C)n(CC(=O)NCc3ccccc3)c2=O)cc1 was read as JMJD2A Tudor inh -15%, BAZ2B inh 0%, GLS inhibitor 1%, G9a block -15%[59 µM] and HP1b binding inh 13%.
Cc1ccccc1CNC(=O)Cc1csc2ccccc12 was read as JMJD2A Tudor inh -7%, BAZ2B inh -9%, GLS inhibitor -3%, G9a block -9%[59 µM] and HP1b binding inh 29%.
Screening CC(=O)Nc1ccc(S(=O)(=O)Nc2ccc(C(=O)NCC(=O)O)cc2)cc1 returned L3MBTL1 block 10%, JMJD2A Tudor inh 0%, BAZ2B inh -15%, GLS inhibitor -6%, G9a block 20µM* and HP1b binding inh 28%.
`O=C(CN1CCOCC1)N(c1ccccc1)c1ccc2ccccc2c1` gave L3MBTL1 block 3%, JMJD2A Tudor inh -22%, BAZ2B inh -27%, GLS inhibitor 8%, G9a block 50µM* and HP1b binding inh 47%.
For O=C(NC1CC1)c1ccc2nc(-c3ccco3)c(-c3ccco3)nc2c1 the results were JMJD2A Tudor inh 20µM* and HP1b binding inh 22µM*.
For COc1ccc(N(Cc2cccs2)C(=O)COc2cc(C)c(Cl)c(C)c2)cc1 the results were JMJD2A Tudor inh 39%, BAZ2B inh 18%, GLS inhibitor 7%, G9a block 54%[59 µM] and HP1b binding inh 87%.
Screening O=C(NCCc1ccc(Cl)cc1)c1cc(-c2ccc(Cl)cc2)n[nH]1 returned JMJD2A Tudor inh 4%, BAZ2B inh -3%, GLS inhibitor -1%, G9a block 5%[59 µM] and HP1b binding inh 24%.
COc1ccccc1/C=C/c1nc(C#N)c(NCc2ccccc2)o1 was read as JMJD2A Tudor inh -1%, BAZ2B inh -34%, GLS inhibitor 5%, G9a block inconclusive and HP1b binding inh 19%.
For Cc1c(OCC(=O)NC(Cc2ccc(Cl)cc2)C(=O)O)ccc2c3c(c(=O)oc12)CCC3 (stereo not given) the results were L3MBTL1 block -2%, JMJD2A Tudor inh -14%, BAZ2B inh -2%[57.1 µM], GLS inhibitor 6%, G9a block inconclusive and HP1b binding inh 33%.
Screening CCOC(=O)CSc1nnc(NC(=O)c2cccc([N+](=O)[O-])c2C)s1 returned L3MBTL1 block 6%, JMJD2A Tudor inh -10%, BAZ2B inh -8%, GLS inhibitor 10%, G9a block 25µM* and HP1b binding inh 31%.
`Cc1ccccc1NC(=O)/C(=C/c1ccco1)c1ccccc1` gave JMJD2A Tudor inh -17%[57.1 µM], BAZ2B inh inconclusive, GLS inhibitor -6%, G9a block 32µM* and HP1b binding inh 8%.
`COc1ccccc1/C=C/C=N\N1CCN(Cc2ccccc2Cl)CC1` gave L3MBTL1 block -17%, JMJD2A Tudor inh 20µM*, BAZ2B inh 40µM*, GLS inhibitor 2%, G9a block 14µM* and HP1b binding inh inconclusive.
For COc1ccc(N2CCN(Cc3nc4c(c(=O)[nH]c(=O)n4C)n3CC(C)C)CC2)cc1 the results were JMJD2A Tudor inh -19%, BAZ2B inh -38%, GLS inhibitor -2%, G9a block 25µM* and HP1b binding inh 29%.
Cc1ccccc1OC1=NS(=O)(=O)c2ccccc21 was read as L3MBTL1 block 3%, JMJD2A Tudor inh inconclusive, BAZ2B inh -32%, GLS inhibitor 0%, G9a block inconclusive and HP1b binding inh 14%.
Screening O=C(Nc1ccc(C(=O)O)cc1)/C(=C\C=C\c1ccccc1)NC(=O)c1cccc(Br)c1 returned L3MBTL1 block -24%, JMJD2A Tudor inh -33%, BAZ2B inh 56µM*, GLS inhibitor -1%, G9a block 40µM* and HP1b binding inh 7%.
CCOc1ccc2c(c1)[C@@H]1C=CC[C@@H]1[C@H](c1ccccc1Cl)N2 was read as JMJD2A Tudor inh 45µM*, BAZ2B inh 28µM*, GLS inhibitor -21%, G9a block 11µM* and HP1b binding inh inconclusive.
